This is an account of results in PubChem BioAssay (NCI).

This is part of a sample that, as a whole, favours compounds with a hit. Of some 79,000 tested, about 15% had one in any assay. Values without a mark were called inactive. Calls of active or inactive are those of the source. Cut-off read from the data, not from the text of the source: active = growth inhibition above about 70%; inactive = the rest.

Assay [1] in a line: NCI Yeast Anticancer Drug Screen. Data for the rad50 strain (AID 155).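 Note: 0% = growth of vehicle-only cultures of the same strain.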 Particulars: S. cerevisiae rad50 strain growth inhibition, hits give high values. The method in brief:
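Relative growth inhibition (compound vs vehicle) was measured in yeast with a defined repair-gene alteration.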

The nature of assay [2]: NCI Yeast Anticancer Drug Screen. Data for the mec2-1 strain (AID 157). The note with it: S. cerevisiae mec2-1 strain, hits give high values. The method in brief: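 Each compound was tested on mec2-1 yeast, a strain altered in DNA damage repair or cell cycle control. Growth inhibition is reported relative to vehicle.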
The nature of assay [3]: NCI Yeast Anticancer Drug Screen. Data for the sgs1 mgt1 strain (AID 161).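 Note: 0% = growth of cultures given vehicle only.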 The note with it: S. cerevisiae sgs1 mgt1 strain, hits give high values. Put shortly: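 Mutant yeast exposed to compound; growth scored against vehicle-only wells.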
Assay [4] in a line: NCI Yeast Anticancer Drug Screen. Data for the cln2 rad14 strain (AID 165).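 Note: 0% = growth equal to vehicle treated cultures.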 The note with it: S. cerevisiae cln2 rad14 strain, hits give high values. The method in brief:
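Test compounds were added to cln2 rad14 yeast cultures; inhibition of growth was then determined by comparison with vehicle treatment.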

A short description of assay [5]: NCI Yeast Anticancer Drug Screen. Data for the bub3 strain (AID 167). Particulars: S. cerevisiae bub3 mutant strain, hits give high values. Put shortly:
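Screening used yeast with an engineered genetic alteration affecting cell cycle control. Compound-exposed cultures were compared with vehicle cultures, and reduced growth was taken as inhibition.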

Assay [6] can be described thus: NCI Yeast Anticancer Drug Screen. Data for the mlh1 rad18 strain (AID 175). Particulars: S. cerevisiae mlh1 rad18 strain growth inhibition, hits give high values. The method in brief: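 Inhibition values reflect reduced growth of mutant yeast versus vehicle-treated controls following compound exposure; the mutations affect DNA damage repair.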
Where [7] appears, read: at 5.0 µM (retest, dose inferred, filed as 0.5).
Where [8] appears, read: at 50.0 µM (retest, dose inferred, filed as 5.0).

Regarding `Cc1cc(Cl)c(O)c(-c2cc(-c3cccc([N+](=O)[O-])c3)c3c(N)[nH]c(=S)nc3n2)c1`, the growth inhibition was -6% in assay [1] (setting [7]); 46% in assay [1] (setting [8]); 28.6% in assay [1] (at 50.0 µM); -6% in assay [2] (setting [7]); 23% in assay [2] (setting [8]); 23.2% in assay [2] (at 50.0 µM). Moreover, the growth inhibition is 3% in assay [3] (setting [7]); 38% in assay [3] (setting [8]); 20.3% in assay [3] (at 50.0 µM); 12% in assay [4] (setting [7]); 33% in assay [4] (setting [8]); 55% in assay [4] (at 50.0 µM). For the same molecule, the growth inhibition was -5% in assay [5] (setting [7]); 45% in assay [5] (setting [8]); -6.15% in assay [5] (at 50.0 µM); 5% in assay [6] (setting [7]); 50% in assay [6] (setting [8]); 25.8% in assay [6] (at 50.0 µM).
With `CCCCNC(C)(C)COC(=O)/C=C/c1ccc(OCCCC)cc1`, the growth inhibition is 6% in assay [1] (setting [7]); 79% (active) in assay [1] (setting [8]); 89.2% (active) in assay [1] (at 50.0 µM); -2% in assay [2] (setting [7]); 47% in assay [2] (setting [8]); 56.2% in assay [2] (at 50.0 µM). Also, the growth inhibition in assay [3] (setting [7]) was 3%; in assay [3] (setting [8]), 86% (active); in assay [3] (at 50.0 µM), 75.8% (active); in assay [4] (setting [7]), 3%; in assay [4] (setting [8]) it was 79% (active); in assay [4] (at 50.0 µM) it was 80% (active). Besides, the growth inhibition in assay [5] (setting [7]) was 4%; in assay [5] (setting [8]) it was 75% (active); in assay [5] (at 50.0 µM) it was 86.6% (active); in assay [6] (setting [7]) it was 0%; in assay [6] (setting [8]) it was 81% (active); in assay [6] (at 50.0 µM), 89.2% (active).
Take `S=c1nc(N2CCCCC2)ss1`: the growth inhibition in assay [1] (setting [7]) is 41%; in assay [1] (setting [8]) it was 94% (active); in assay [1] (at 50.0 µM), 95.2% (active); in assay [2] (setting [7]), 1%; in assay [2] (setting [8]), 75% (active); in assay [2] (at 50.0 µM), 66%. The growth inhibition in assay [3] (setting [7]) is 18%; in assay [3] (setting [8]) it was 93% (active); in assay [3] (at 50.0 µM) it was 97.2% (active); in assay [4] (setting [7]) it was 17%; in assay [4] (setting [8]), 70% (active); in assay [4] (at 50.0 µM), 57.9%. In addition, the growth inhibition in assay [5] (setting [7]) was 17%; in assay [5] (setting [8]) it was 97% (active); in assay [5] (at 50.0 µM) it was 46.5%; in assay [6] (setting [7]), 24%; in assay [6] (setting [8]) it was 94% (active); in assay [6] (at 50.0 µM), 97.2% (active).
Consider `CCN(CC)Cc1c(-c2ccccc2)oc(-c2ccccc2)c1CN(CC)CC`, for which the growth inhibition in assay [1] (setting [7]) was -15%; in assay [1] (setting [8]) it was 33%; in assay [1] (at 50.0 µM), 64.7%; in assay [2] (setting [7]) it was 1%; in assay [2] (setting [8]) it was 2%; in assay [2] (at 50.0 µM), -0.45%. In addition, the growth inhibition in assay [3] (setting [7]) is -15%; in assay [3] (setting [8]) it was 33%; in assay [3] (at 50.0 µM) it was -5.75%; in assay [4] (setting [7]), -2%; in assay [4] (setting [8]), -1%; in assay [4] (at 50.0 µM), -9.8%. The growth inhibition is 1% in assay [5] (setting [7]); 8% in assay [5] (setting [8]); 36.4% in assay [5] (at 50.0 µM); 2% in assay [6] (setting [7]); 32% in assay [6] (setting [8]); 67.4% in assay [6] (at 50.0 µM).
Consider `CCN(CC)CCCNc1ncc(C)c2c1c1ccc3c(O)cccc3c1n2C`, for which the growth inhibition in assay [1] (setting [7]) was 22%; in assay [1] (setting [8]) it was 62%; in assay [1] (at 50.0 µM), 29.3%; in assay [2] (setting [7]) it was 8%; in assay [2] (setting [8]), 7%; in assay [2] (at 50.0 µM), -0.35%. Also, the growth inhibition in assay [3] (setting [7]) is 21%; in assay [3] (setting [8]) it was 40%; in assay [3] (at 50.0 µM) it was -31.9%; in assay [4] (setting [7]), 8%; in assay [4] (setting [8]), 8%; in assay [4] (at 50.0 µM) it was -17.4%. In addition, the growth inhibition in assay [5] (setting [7]) was 19%; in assay [5] (setting [8]), 35%; in assay [5] (at 50.0 µM), -9.95%; in assay [6] (setting [7]), 17%; in assay [6] (setting [8]), 34%; in assay [6] (at 50.0 µM), -3.05%.
On to `CC(=O)c1c(CO[N+](=O)[O-])n([O-])c2ccccc2[n+]1=O`, for which the growth inhibition in assay [1] (setting [7]) is 11%; in assay [1] (setting [8]), 60%; in assay [1] (at 50.0 µM), 69.4%; in assay [2] (setting [7]), 7%; in assay [2] (setting [8]), 20%; in assay [2] (at 50.0 µM), 13.6%. Besides, the growth inhibition is 13% in assay [3] (setting [7]); 40% in assay [3] (setting [8]); 42.5% in assay [3] (at 50.0 µM); -1% in assay [4] (setting [7]); 17% in assay [4] (setting [8]); 22% in assay [4] (at 50.0 µM). Moreover, the growth inhibition is -1% in assay [5] (setting [7]); -4% in assay [5] (setting [8]); 15.7% in assay [5] (at 50.0 µM); 1% in assay [6] (setting [7]); 33% in assay [6] (setting [8]); 45.9% in assay [6] (at 50.0 µM).
Take `CC(C)(C)N/N=C(\C(=O)NC1=C(Cl)C(=O)c2ccccc2C1=O)C1C=CCS1(=O)=O` (stereo not given): the growth inhibition in assay [1] (setting [7]) is 7%; in assay [1] (setting [8]) it was 89% (active); in assay [1] (at 50.0 µM), 90.2% (active); in assay [2] (setting [7]), -10%; in assay [2] (setting [8]) it was 65%; in assay [2] (at 50.0 µM) it was 72.3% (active). The growth inhibition in assay [3] (setting [7]) is -4%; in assay [3] (setting [8]) it was 86% (active); in assay [3] (at 50.0 µM), 68.4%; in assay [4] (setting [7]) it was -26%; in assay [4] (setting [8]) it was 48%; in assay [4] (at 50.0 µM), 31.3%. The growth inhibition is 0% in assay [5] (setting [7]); 92% (active) in assay [5] (setting [8]); 84% (active) in assay [5] (at 50.0 µM); 15% in assay [6] (setting [7]); 81% (active) in assay [6] (setting [8]); 61.5% in assay [6] (at 50.0 µM).
In the case of `C=C(C)C(=O)OC1CC2=CC(CC3(C)OC3C3OC(=O)C(=C)C13)OC2=O` (stereo not given), the growth inhibition is 1% in assay [1] (setting [7]); 19% in assay [1] (setting [8]); 88.8% (active) in assay [1] (at 50.0 µM); 3% in assay [2] (setting [7]); 37% in assay [2] (setting [8]); 87% (active) in assay [2] (at 50.0 µM). Besides, the growth inhibition was 4% in assay [3] (setting [7]); 35% in assay [3] (setting [8]); 57.6% in assay [3] (at 50.0 µM); 8% in assay [4] (setting [7]); 15% in assay [4] (setting [8]); 30.5% in assay [4] (at 50.0 µM). Further, the growth inhibition in assay [5] (setting [7]) was 1%; in assay [5] (setting [8]), 43%; in assay [5] (at 50.0 µM), 78.8% (active); in assay [6] (setting [7]), 4%; in assay [6] (setting [8]) it was 51%; in assay [6] (at 50.0 µM), 50.5%.
For `O=C1CCCC/C1=C(\Br)I`, the growth inhibition in assay [1] (setting [7]) was 35%; in assay [1] (setting [8]), 99% (active); in assay [1] (at 50.0 µM) it was 89.1% (active); in assay [2] (setting [7]), 31%; in assay [2] (setting [8]) it was 100% (active); in assay [2] (at 50.0 µM), 92.3% (active). For the same molecule, the growth inhibition is 28% in assay [3] (setting [7]); 100% (active) in assay [3] (setting [8]); 91.2% (active) in assay [3] (at 50.0 µM); 19% in assay [4] (setting [7]); 93% (active) in assay [4] (setting [8]); 91.4% (active) in assay [4] (at 50.0 µM). Moreover, the growth inhibition was 45% in assay [5] (setting [7]); 100% (active) in assay [5] (setting [8]); 89.1% (active) in assay [5] (at 50.0 µM); 31% in assay [6] (setting [7]); 99% (active) in assay [6] (setting [8]); 93% (active) in assay [6] (at 50.0 µM).
With `CC(C)=Cc1cc2c(cc1O)CCC1C2CC[C@@]2(C)C1CC[C@@H]2O` (stereo not given in full), the growth inhibition in assay [1] (setting [7]) is 14%; in assay [1] (setting [8]), 16%; in assay [1] (at 50.0 µM), 41.2%; in assay [2] (setting [7]), -5%; in assay [2] (setting [8]) it was 24%; in assay [2] (at 50.0 µM), 60.1%. Besides, the growth inhibition is -14% in assay [3] (setting [7]); 8% in assay [3] (setting [8]); 71% (active) in assay [3] (at 50.0 µM); 7% in assay [4] (setting [7]); 29% in assay [4] (setting [8]); 78.6% (active) in assay [4] (at 50.0 µM). For the same molecule, the growth inhibition was -29% in assay [5] (setting [7]); 22% in assay [5] (setting [8]); 45.8% in assay [5] (at 50.0 µM); -1% in assay [6] (setting [7]); 23% in assay [6] (setting [8]); 54.2% in assay [6] (at 50.0 µM).
